Measured values reported in a collection of fitness landscapes (doi:10.1016/j.celrep.2020.107928).
Whole data set: some 81,000 sequences, median “one-hybrid fitness for binding NBS DNA” near -0.1, cut for the highest 2% near 0.36. The entries come from a sample that favours the highest values as a whole.

B1: Caulobacter ParB omega fusion; a variant is named by its letters at X, in order, B8GW30 (parent)
chain: MESVVVGEPGMSEGRRGLGRGLSALLGEVDAAPAQAPGEQLGGSREAPIEILQRNPDQPRRTFREEDLEDLSNSIREKGVLQPILVRPSPDTAGEYQIVAGERAWRAAQRAGLKTVPIMVRELDDLAVLEIGIIENVQRADLNVLEEALSYKVLMEKFERTQENIAQTIGKSXSHVANXMRLLXLPDEVQSYLVSGELTAXHARAIAAAADPVALAKQIIEGGLSVRETEALARKAPNLSAGKSKGGRPPRVKDTDTQALESDLSSVLGLDVSIDHRGSTGTLTITYATLEQLDDLCNRLTRGI

Variants of: B1
Assay: one-hybrid fitness for binding NBS DNA (the Noc-binding site; scaled: cognate 1, non-cognate 0); higher = stronger binding
Conditions: with NBS DNA site
Summary of the method: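 On M9-minus-histidine containing 0.1 mM IPTG and 5 mM 3-AT, E. coli USO cells with a HIS3 reporter, site 19 bp from the promoter, grew 48 hours at 37°C to select Caulobacter ParB libraries randomised at four specificity codons. Plasmids from before and after were Illumina-sequenced, with three replicate libraries pooled and variants under 10 reads left out. Fitness is the log change in variant-to-wild-type read ratio, rescaled against cognate and non-cognate.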

Row | Variant | one-hybrid fitness for binding NBS DNA
1 | VHFW | ≤ 0.2
2 | QRRV | 0.574
3 | QHQV | ≤ 0.2
4 | QRNV | 0.453
5 | QHRV | 0.378
6 | QRYV | 0.348
7 | QCNV | ≤ 0.2
8 | QREV | ≤ 0.2
9 | QPHV | ≤ 0.2
10 | QRDV | ≤ 0.2
11 | QRHV | 0.439
12 | QHYV | ≤ 0.2
13 | QCHV | 0.214
14 | KSRF | ≤ 0.2
15 | EDAY | ≤ 0.2
16 | VSIE | ≤ 0.2
17 | RVLI | ≤ 0.2
18 | FHTT | ≤ 0.2
19 | NSFQ | ≤ 0.2
20 | LEVT | ≤ 0.2
21 | QASD | ≤ 0.2
22 | QLSH | ≤ 0.2
23 | QLST | 0.413
24 | QLSS | 0.317

Row | Variant | one-hybrid fitness for binding NBS DNA
25 | QSSN | ≤ 0.2
26 | QGST | ≤ 0.2
27 | QHSC | ≤ 0.2
28 | QHST | 0.446
29 | QHSQ | ≤ 0.2
30 | QASN | ≤ 0.2
31 | QAST | 0.395
32 | QSST | 0.424
33 | TKRI | ≤ 0.2
34 | FEYS | ≤ 0.2
35 | SKTD | ≤ 0.2
36 | HPSA | ≤ 0.2
37 | RYAA | ≤ 0.2
38 | WFRC | ≤ 0.2
39 | AMMM | ≤ 0.2
40 | SFTI | ≤ 0.2
41 | QPST | ≤ 0.2
42 | QIST | 0.311
43 | QCST | 0.553
44 | KDHS | ≤ 0.2
45 | QTKT | 0.883
46 | QTVT | 0.517
47 | NTKT | ≤ 0.2
48 | DTKT | ≤ 0.2

Row | Variant | one-hybrid fitness for binding NBS DNA
49 | IWTS | ≤ 0.2
50 | SWRY | ≤ 0.2
51 | VSWL | ≤ 0.2
52 | RRDC | 0.318
53 | RRRC | 0.39
54 | RRWC | 0.393
55 | RKYC | ≤ 0.2
56 | MVEC | 0.453
57 | MVER | 0.34
58 | RRYC | 0.313
59 | RKRC | 0.4
60 | RKDC | ≤ 0.2
61 | RSWC | ≤ 0.2
62 | MVES | ≤ 0.2
63 | RCWC | ≤ 0.2
64 | RQIE | ≤ 0.2
65 | ITGG | ≤ 0.2
66 | VFDW | ≤ 0.2
67 | QNAP | ≤ 0.2
68 | SDVV | ≤ 0.2
69 | ANIL | ≤ 0.2
70 | GEAG | ≤ 0.2
71 | AWVG | ≤ 0.2
72 | LYSD | ≤ 0.2

Row | Variant | one-hybrid fitness for binding NBS DNA
73 | VKHG | ≤ 0.2
74 | FRVT | ≤ 0.2
75 | LRPY | ≤ 0.2
76 | RSRC | 0.355
77 | RPRC | ≤ 0.2
78 | RCRC | 0.391
79 | AGSH | ≤ 0.2
80 | ISGM | ≤ 0.2
81 | RNDS | ≤ 0.2
82 | RNVR | ≤ 0.2
83 | RNYR | ≤ 0.2
84 | RNNP | ≤ 0.2
85 | RNIR | ≤ 0.2
86 | RNNS | 0.388
87 | RNRR | 0.504
88 | RNVS | ≤ 0.2
89 | RNKR | 0.535
90 | RNKS | 0.489
91 | RNKH | 0.237
92 | RNKN | ≤ 0.2
93 | GHAT | ≤ 0.2
94 | RHRC | 0.295
95 | IAAT | ≤ 0.2
96 | AKCT | ≤ 0.2

Row | Variant | one-hybrid fitness for binding NBS DNA
97 | RNDR | ≤ 0.2
98 | RNND | ≤ 0.2
99 | RNNR | 0.381
100 | TPFG | ≤ 0.2
101 | MWSR | ≤ 0.2
102 | HRYM | ≤ 0.2
103 | RRKC | 0.375
104 | RCVC | ≤ 0.2
105 | RRLC | 0.301
106 | RPVC | ≤ 0.2
107 | RRHC | 0.363
108 | RRVC | 0.414
109 | PACV | ≤ 0.2
110 | QHSI | ≤ 0.2
111 | QQYF | ≤ 0.2
112 | QQQN | ≤ 0.2
113 | QQRD | 0.286
114 | QQQS | 0.428
115 | KQRS | 0.224
116 | QQQH | ≤ 0.2
117 | QQRF | 0.387
118 | QQRP | 0.312
119 | QQRS | 0.714
120 | QQRH | 0.645

Row | Variant | one-hybrid fitness for binding NBS DNA
121 | QQRL | 0.329
122 | QQFF | ≤ 0.2
123 | DWKY | ≤ 0.2
124 | RGQM | ≤ 0.2
125 | NLNF | ≤ 0.2
126 | VHRM | ≤ 0.2
127 | GFMT | ≤ 0.2
128 | YDNR | ≤ 0.2
129 | NHAS | ≤ 0.2
130 | GPQT | ≤ 0.2
131 | EHTR | ≤ 0.2
132 | QQWG | ≤ 0.2
133 | QQWS | 0.397
134 | QQSH | 0.208
135 | QQSS | 0.436
136 | QQHS | 0.476
137 | QQHN | ≤ 0.2
138 | QQRN | 0.466
139 | QQWF | ≤ 0.2
140 | QQDN | ≤ 0.2
141 | QQHD | ≤ 0.2
142 | QQSN | ≤ 0.2
143 | QQYN | ≤ 0.2
144 | AVSG | ≤ 0.2

Row | Variant | one-hybrid fitness for binding NBS DNA
145 | DTKE | ≤ 0.2
146 | VVTF | ≤ 0.2
147 | TFLI | ≤ 0.2
148 | TFAN | ≤ 0.2
149 | CKWT | ≤ 0.2
150 | QQNM | 0.206
151 | QQGS | 0.443
152 | QQGP | ≤ 0.2
153 | QQLP | ≤ 0.2
154 | QQLS | 0.373
155 | QQYS | 0.406
156 | QQDS | 0.282
157 | QQNS | 0.515
158 | QQLH | 0.22
159 | QQGN | ≤ 0.2
160 | DMCG | ≤ 0.2
161 | LNDN | ≤ 0.2
162 | HIRY | ≤ 0.2
163 | MHFS | ≤ 0.2
164 | ATTP | ≤ 0.2
165 | ESGF | ≤ 0.2
166 | LAAR | ≤ 0.2
167 | SNHH | ≤ 0.2
168 | VFVQ | ≤ 0.2

Row | Variant | one-hybrid fitness for binding NBS DNA
169 | PNVF | ≤ 0.2
170 | NEKR | ≤ 0.2
171 | QQFS | 0.284
172 | QQAS | 0.435
173 | QQAM | ≤ 0.2
174 | VHVQ | ≤ 0.2
175 | TYPP | ≤ 0.2
176 | SRMD | ≤ 0.2
177 | YAHL | ≤ 0.2
178 | QRVT | 0.69
179 | DRKT | ≤ 0.2
180 | QRKT | 0.848
181 | NRKT | 0.213
182 | SAIP | ≤ 0.2
183 | QINI | ≤ 0.2
184 | TTRR | 0.378
185 | TCKR | 0.262
186 | TTVR | ≤ 0.2
187 | TTYR | ≤ 0.2
188 | TTKR | 0.372
189 | TTDR | ≤ 0.2
190 | LKIL | ≤ 0.2
191 | PMKT | ≤ 0.2
192 | LRKL | ≤ 0.2

Row | Variant | one-hybrid fitness for binding NBS DNA
193 | DLDT | ≤ 0.2
194 | NAVF | ≤ 0.2
195 | TRTI | ≤ 0.2
196 | AVGC | ≤ 0.2
197 | RRKW | 0.351
198 | RRVT | 0.755
199 | RRKT | 0.814
200 | RGKT | 0.24
201 | RCVT | 0.319
202 | GGMT | ≤ 0.2
203 | TPSP | ≤ 0.2
204 | YMFT | ≤ 0.2
205 | DRKR | 0.238
206 | KLKR | 0.319
207 | KRVR | 0.456
208 | DRVR | ≤ 0.2
209 | KRKR | 0.849
210 | KCVR | ≤ 0.2
211 | IHAG | ≤ 0.2
212 | CWRR | ≤ 0.2
213 | HRDS | ≤ 0.2
214 | RKDD | ≤ 0.2
215 | RKDP | ≤ 0.2
216 | RKND | ≤ 0.2

Row | Variant | one-hybrid fitness for binding NBS DNA
217 | RKNS | 0.606
218 | RKDS | 0.412
219 | RKNN | ≤ 0.2
220 | FIER | ≤ 0.2
221 | PSMI | ≤ 0.2
222 | EAPH | ≤ 0.2
223 | ECPR | ≤ 0.2
224 | EAPR | 0.408
225 | EAPF | 0.532
226 | EAPS | ≤ 0.2
227 | EAIR | ≤ 0.2
228 | HVLW | ≤ 0.2
229 | ITMG | ≤ 0.2
230 | VHNR | ≤ 0.2
231 | LWVP | ≤ 0.2
232 | VKGG | ≤ 0.2
233 | EIGT | ≤ 0.2
234 | RTQT | 0.537
235 | RTQC | ≤ 0.2
236 | RTYT | 0.494
237 | RTRT | 0.704
238 | RTET | 0.234
239 | RTQM | ≤ 0.2
240 | RTSP | ≤ 0.2

Row | Variant | one-hybrid fitness for binding NBS DNA
241 | RTIT | 0.352
242 | RTST | 0.565
243 | RTWT | 0.356
244 | RTPT | 0.201
245 | RTSH | 0.207
246 | GGKA | ≤ 0.2
247 | AFLS | ≤ 0.2
248 | RKPM | ≤ 0.2
249 | QSHF | ≤ 0.2
250 | CTPF | ≤ 0.2
251 | PLPM | ≤ 0.2
252 | KIKM | ≤ 0.2
253 | HHNR | ≤ 0.2
254 | NSTM | ≤ 0.2
255 | RTGT | 0.575
256 | RTGC | ≤ 0.2
257 | RTGG | ≤ 0.2
258 | YFNT | ≤ 0.2
259 | RCSK | ≤ 0.2
260 | RRRK | 0.41
261 | RSSK | ≤ 0.2
262 | RRYK | 0.202
263 | RRSK | 0.378
264 | RRDK | ≤ 0.2

Row | Variant | one-hybrid fitness for binding NBS DNA
265 | MRQS | ≤ 0.2
266 | MFRF | ≤ 0.2
267 | LRHC | ≤ 0.2
268 | KHAS | ≤ 0.2
269 | CVNW | ≤ 0.2
270 | REMW | ≤ 0.2
271 | IEYR | ≤ 0.2
272 | TEPR | ≤ 0.2
273 | AEPR | 0.408
274 | IEPS | ≤ 0.2
275 | IEPR | 0.427
276 | AEIR | ≤ 0.2
277 | LSRY | ≤ 0.2
278 | SFFN | ≤ 0.2
279 | EDND | ≤ 0.2
280 | AQKT | ≤ 0.2
281 | RRID | ≤ 0.2
282 | RRPP | ≤ 0.2
283 | RCPR | ≤ 0.2
284 | RRIR | 0.686
285 | RCIR | 0.294
286 | RRPR | 0.605
287 | WWTF | ≤ 0.2
288 | WLEG | ≤ 0.2

Row | Variant | one-hybrid fitness for binding NBS DNA
289 | FKSG | ≤ 0.2
290 | IVTP | ≤ 0.2
291 | PVGL | ≤ 0.2
292 | RSMS | 0.351
293 | RHMD | ≤ 0.2
294 | RTMH | ≤ 0.2
295 | RCMS | 0.412
296 | RKMN | ≤ 0.2
297 | RPMS | ≤ 0.2
298 | RKMS | 0.586
299 | RHMH | ≤ 0.2
300 | RTMS | 0.452
301 | RTMD | ≤ 0.2
302 | RHMS | 0.386
303 | RKMD | ≤ 0.2
304 | WRRW | ≤ 0.2
305 | DIYS | ≤ 0.2
306 | HNSK | ≤ 0.2
